# Values joined by “and” are separate entries in the source; they are usually repeats but may differ in a detail not shown here. Identical values can stand only once. Results filed as inconclusive are left out. A call without a number means that no potency is given here. The source holds several records for some structures; these can differ, active in one and inactive in another. Active and inactive are the calls of the source. The call rests on the fitted dose curve.
# Molecular target: 5-hydroxytryptamine receptor 2A (Homo sapiens) (UniProt P28223)
# Assay: 5-hydroxytryptamine receptor 2A (HTR2A) small molecule antagonists, cell-based qHTS assay (AID 1963586); further: nearly all actives have a fitted effect of over 45% in size
# Method in brief: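 Antagonist-mode intracellular calcium assay: DOI (4 nM) added after 5 min compound pre-incubation at room temperature to dye-loaded HTR2A-CHO cells. Fluorescence followed for 3 min, sampled every second.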
# Potency means the concentration at half of the fitted maximal effect.
# Chain of 5-hydroxytryptamine receptor 2A (Homo sapiens) (P28223 whole entry, looked up): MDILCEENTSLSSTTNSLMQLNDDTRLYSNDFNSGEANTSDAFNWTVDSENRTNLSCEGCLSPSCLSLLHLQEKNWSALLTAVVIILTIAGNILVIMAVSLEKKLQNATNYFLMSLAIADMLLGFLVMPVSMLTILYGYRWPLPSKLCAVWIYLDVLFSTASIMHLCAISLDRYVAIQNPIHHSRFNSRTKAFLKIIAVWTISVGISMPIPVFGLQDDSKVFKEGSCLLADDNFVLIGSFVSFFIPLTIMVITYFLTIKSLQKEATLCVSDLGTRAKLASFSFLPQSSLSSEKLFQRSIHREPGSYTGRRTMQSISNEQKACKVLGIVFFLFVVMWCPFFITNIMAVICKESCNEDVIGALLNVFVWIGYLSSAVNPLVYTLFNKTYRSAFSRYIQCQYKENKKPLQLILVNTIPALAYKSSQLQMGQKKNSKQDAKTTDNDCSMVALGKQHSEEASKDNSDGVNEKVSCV
Structure (SMILES),Potency,"activity, negative = inhibition"
COc1cc(C(=O)NCc2ccc(OCCN(C)C)cc2)cc(OC)c1OC,inactive,
O=C(CCNNC(=O)c1ccncc1)NCc1ccccc1,inactive,
[Cl][Dy]([Cl])[Cl],inactive,
C=CCOC(=O)CCCCCC,inactive,
OCC(O)CN1CCN(c2ccccc2)CC1 (centres undefined),inactive,
C1COC1,inactive,
CCCCCCCCCCC,inactive,
CCCCC(CC)CCC(CC(C)C)OS(=O)(=O)O (centres undefined),inactive,
O=C(O)CONC(=O)c1ccccc1,inactive,
O=Cc1ccc(F)cc1,inactive,
COC(=O)CC(C(C)=O)C(=O)OC (centres undefined),inactive,
CCCCCCCCCCCCCCO,inactive,
COc1ccc(C)cc1,inactive,
CC12CC3CC(C)(C1)CC(N)(C3)C2,inactive,
NS(=O)(=O)c1cc2c(cc1Cl)NC(C1CC3C=CC1C3)NS2(=O)=O (centres undefined),inactive,
CCN1CCCC(OC(=O)C(c2ccccc2)c2ccccc2)C1 (centres undefined),163 nM (active),
CC(C)CC=O,inactive,
Clc1ccc2c(c1)Nc1ccccc1S2,inactive,
CC1CCC(C(C)(C)O)CC1 (centres undefined),inactive,
CCC(=O)OC/C=C(\C)CCC=C(C)C,inactive,
CCCC[O][Al]([O]CCCC)[O]CCCC,inactive,
CC1=CC(C)C(C=O)CC1 (centres undefined),inactive,
O=C[C@H](O)[C@H](O)[C@H](O)CO,inactive,

Structure (SMILES),Potency,"activity, negative = inhibition"
CCc1ccc(Br)cc1,inactive,
COC(=O)CCC(=O)O,inactive,
O=C1c2cccc(O)c2C(=O)c2c(O)cccc21,inactive,
c1ccc2ncccc2c1,inactive,
CCOC(=O)c1cc(=O)c2c(OCC(COc3cccc4oc(C(=O)OCC)cc(=O)c34)OC(=O)[C@@H](N)CCCCN)cccc2o1,inactive,
Cc1sccc1Br,inactive,
Cn1ccnc1,inactive,
CCOc1c(N2CCOCC2)cnn(C)c1=O,inactive,
O=C(O)c1ccc(OCCN2CCCCC2)cc1,inactive,
O=Cc1cc2ccccc2o1,inactive,
CCCCCCCCCCCCCCCCCC(=O)OCC(CC)CCCC (centres undefined),inactive,
NS(=O)(=O)c1ccc(N2CCCCS2(=O)=O)cc1,inactive,
CCCCCCCCCCCCI,inactive,
C/C(=N\O)[C@@H](C)NCC(C)(C)CN[C@H](C)/C(C)=N/O,inactive,
CC/C=C\CCOC(=O)C(C)C,inactive,
O=C1C=CC(=O)O1,inactive,
CCCC[C@H]1CN(CC2CCOCC2)C(=O)OC12CCN(C1(C)CCN(C(=O)c3c(C)ncnc3C)CC1)CC2,inactive,
COC(=O)c1c(Cl)c(Cl)c(C(=O)OC)c(Cl)c1Cl,inactive,
CC1(C)[C@H]2CC[C@]1(C)[C@H](O)C2,inactive,
NC(=O)NS(=O)(=O)c1ccc(Cl)cc1,inactive,
CCC/C=C/CO,inactive,
CCOC(/C=C(\C)CCC=C(C)C)OCC,inactive,
O=c1[nH]c(=O)c2ccccc2o1,inactive,

Structure (SMILES),Potency,"activity, negative = inhibition"
C=CC(=O)OCCCCCC,inactive,
ON=C1CCCCC1,inactive,
COc1ccc(C#N)cc1,inactive,
N[C@H]1C(O)O[C@H](CO)[C@@H](O)[C@@H]1O (some centres undefined),inactive,
CCCCCCCC/C=C\CCCCCCCC(N)=O,inactive,
O=[N+]([O-])c1ccccc1CCO,inactive,
Cc1occc1SSc1ccoc1C,inactive,
C=CC(=O)OCCOC1C2CCC1C1CC=CC12 (centres undefined),,14.3% [at 12.7 µM] (inactive)
CC(=O)OCCOCCOCCOC(C)=O,inactive,
COc1ccc(-c2coc3cc(O)cc(O)c3c2=O)cc1,inactive and 33.4 µM (active),
N#CC1(c2ccc(F)cc2)CCC(=O)CC1,inactive,
CCCCc1ccc(Cl)cc1,inactive,
O=C(O)c1cccc(C(F)(F)F)c1,inactive,
Cc1ccc(C(=O)O)cc1,inactive,
COC(=O)Cc1cccc2ccccc12,inactive,
CCCCCC(=O)O[C@]1(C(C)=O)CC[C@H]2[C@@H]3CCC4=CC(=O)CC[C@]4(C)[C@H]3CC[C@@]21C,inactive,
CCOC(=O)c1c(C)n(C)c2ccc(O)cc12,inactive,
FC(F)(F)c1ccccc1Cl,inactive,
NC/C=C/C(=O)O,inactive,
CC(C)(O)C#CC(C)(C)O,inactive,
CCCCC1CCC(O)CC1 (centres undefined),inactive,
CCOC(OCC)OCC,inactive,
O=C(O)[C@@H]1[C@H]2C[C@H]3c4[nH]c5ccccc5c4CCN3C[C@@H]2CC[C@@H]1O,inactive,

# From PubChem BioAssay (Tox21)
